# Test results from PubChem BioAssay (NCI).
# The panel holds about 83,000 compounds, 20% with a hit somewhere; the sample as a whole holds those more often.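 Single-dose data. Exposure time 48 hours. Values below 10 considered active.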 Unmarked numbers belong to inactive results. Activity calls are given as the source filed them.
# Experiments:
# Test in all cases: NCI-60 one-dose screen, 48 h (100 = growth as untreated, 0 = no growth, -100 = all killed)
# [1] = system: HCT-15 colon; conditions: 10 µM unless noted
# [2] = system: HT29 colon; conditions: 10 µM unless noted
# [3] = system: SNB-75 CNS; conditions: 10 µM unless noted
# [4] = system: SNB-19 CNS; conditions: 10 µM unless noted
# [5] = system: U251 CNS; conditions: 10 µM unless noted
# [6] = system: PC-3 prostate; conditions: 10 µM unless noted
# [7] = system: SK-MEL-5 melanoma; conditions: 10 µM unless noted
# [8] = system: UACC-62 melanoma; conditions: 10 µM unless noted
# [9] = system: LOX IMVI melanoma; conditions: 10 µM unless noted
# [10] = system: SK-MEL-28 melanoma; conditions: 10 µM unless noted
# [11] = system: SK-MEL-2 melanoma; conditions: 10 µM unless noted
# [12] = system: EKVX NSCLC; conditions: 10 µM unless noted
# [13] = system: UO-31 renal; conditions: 10 µM unless noted
# [14] = system: TK-10 renal; conditions: 10 µM unless noted
# [15] = system: ACHN renal; conditions: 10 µM unless noted
# [16] = system: CAKI-1 renal; conditions: 10 µM unless noted
# [17] = system: A498 renal; conditions: 10 µM
# [18] = system: HL-60(TB) leukemia; conditions: 10 µM unless noted
# [19] = system: CCRF-CEM leukemia; conditions: 10 µM unless noted
# [20] = system: SN12C renal; conditions: 10 µM unless noted
SMILES,growth [1],growth [2],growth [3],growth [4],growth [5],growth [6],growth [7],growth [8],growth [9],growth [10],growth [11],growth [12] [%],growth [13],growth [14],growth [15],growth [16],growth [17],growth [18],growth [19],growth [20]
C#Cc1ccc2c(c1)C(c1ccccc1F)=NCC(=O)N2C,28%,15.7%,51.7%,49%,39.7%,55.8%,29.9%,31.3%,47.5%,63.8%,19.4%,48.9,72.5%,75.5%,56.9%,55.1%,19.2%,10.2%,58.8%,
COC(=O)[C@@H](C)C[C@H](Cc1ccccc1)NC(=O)c1csc([C@@H](C[C@H](C(C)C)N(C)C(=O)C2(NC(=O)[C@H]3CCCCN3C)CC2)OC(C)=O)n1,20.5%,9.71% (active),26.5%,68.2%,4.91% (active),12.3%,-40.2% (active),41.1%,3.04% (active),58.7%,34.1%,29.1,48%,,32.4%,59.8%,,-46.1% (active),3.37% (active),31.3%
COC(=O)[C@@H](C)C[C@H](Cc1ccccc1)NC(=O)c1csc([C@@H](C[C@H](C(C)C)N(C)C(=O)C2(NC(=O)[C@H]3CCCCN3C)CCC2)OC(C)=O)n1,17.1%,5.81% (active),28.5%,73.2%,6.93% (active),19.4%,-43.7% (active),40%,12.7%,57%,29.5%,31.7,43.3%,,28.8%,27.7%,-2.79% (active),-51.8% (active),10% (active),29.8%
Nc1ncnc2n[nH]nc12,63.4%,79.7%,90.6%,93.5%,70.1%,64.5%,72.5%,46.7%,43.9%,87.6%,12.5%,66.7,35.9%,61%,46.5%,40.1%,51.4%,83.5%,80.7%,
COc1cc2c(cc1OCc1ccccc1)C(CC(C)C)=[N+](C)CC2,99.4%,63.3%,64.9%,69%,49.1%,62.8%,75.9%,81.9%,91.1%,95.1%,82.1%,68.6,87.9%,94%,99.2%,96.2%,95.9%,73%,73.1%,
CCOP1(=O)CC(C)=C(Cl)C(P(=O)(OCC)OCC)C1 (centres undefined),101%,96.2%,78.7%,89.9%,101%,92.6%,101%,92.3%,92.6%,87.3%,104%,109,,135%,110%,110%,103%,,-27.5% (active),101%
COc1ccc(C(O)(C(=O)O)c2ccc(OC)cc2)cc1,95.7%,81.4%,101%,96.9%,93.9%,77.8%,93.6%,85.7%,93.6%,103%,78.8%,85,87.6%,88.2%,85.8%,100%,95.3%,96.9%,79.8%,
CC(=O)ONc1ccc([N+](=O)[O-])c(C(F)(F)F)c1,108%,108%,82.9%,107%,104%,95.4%,109%,96.8%,98.8%,110%,102%,87.6,77.2%,112%,,,103%,90%,97.7%,107%
COP(=O)(OC)C(O)c1ccc(Cl)cc1 (centres undefined),102%,96.1%,89.4%,110%,104%,94.3%,98.7%,101%,96.8%,109%,109%,98.4,83.3%,96.5%,,,98.5%,98.9%,112%,108%
CCOc1ccc(/C=C/[N+](=O)[O-])cc1,51.1%,9.84% (active),90.6%,91.2%,60.1%,77.4%,74.4%,92.8%,62.9%,110%,101%,93.7,71.1%,,96.3%,101%,78.1%,,90.6%,94.5%
CCCCCCCC[N+](C)(CCCCCCCC)CCCCCCCC,-75% (active),-100% (active),-100% (active),-89.6% (active),-75% (active),-91.3% (active),-100% (active),-94.5% (active),-74.7% (active),-100% (active),-94.1% (active),,-100% (active),-100% (active),-93.6% (active),-98.6% (active),-100% (active),32%,85.7%,-86.5% (active)
CC(=O)[O][Hg][O]C(C)=O,93.8%,73.8%,72.6%,110%,84.6%,86.3%,102%,97.2%,70.9%,106%,90.3%,,96.9%,138%,108%,92.3%,,35.2%,27.8%,106%
O=C1CCC2(O)[C@@H]3Cc4ccc(O)c5c4[C@]2(CCN3Cc2ccoc2)C1O5 (some centres undefined),100%,102%,85.1%,101%,101%,44.2%,100%,109%,92.2%,115%,106%,,78.8%,102%,98%,99.3%,108%,95%,98.5%,97.9%
COC[C@@H]1C[C@@]2(C)[C@@H](CC[C@@H]3[C@@H]2CC[C@@]2(C)[C@H]3CC[C@]2(C)O)CC1=O,94.8%,83.4%,90.4%,113%,93.7%,96.8%,106%,100%,95.2%,96.4%,83.2%,,91.1%,85.2%,92.6%,94.4%,,78.6%,,107%
C[C@]12C[C@@H](CO)[C@H](O)C[C@@H]1CC[C@@H]1[C@@H]2CC[C@]2(C)[C@@H](O)CC[C@@H]12,105%,84%,107%,108%,96.1%,95.1%,103%,106%,93.8%,105%,86%,,89.6%,103%,101%,94.1%,95.1%,71%,,106%
CC12CC(=O)C3(SC#N)C(CCC4=CC(=O)CCC43C)C1CCC2=O (centres undefined),34.5%,64.2%,93.6%,96%,101%,104%,101%,89.3%,80.8%,94.7%,125%,,39%,81.4%,49.2%,93.5%,95.3%,43.2%,,85%
